Bioassay records from PubChem BioAssay.
miR-122 inh = miR-122 suppressors via Renilla sensor increase, primary screen, cell-based, Huh7 psiCHECK-miR122, Renilla luciferase, single point | 340,000 compounds, 0.14% hits | activation, % at 12.5 µM | 48 h;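 active means mean activation of 30% or more, with every replicate also reaching 30%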;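 further: 0% = median of neutral control wells and 100% = median of positive control wells; higher luciferase signal means stronger suppression of miR-122 activity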
Numbers without * were called inactive. Many of the other results were omitted from the sample, so hits are more common in it than they were.

SMILES | miR-122 inh
CCCNC(=O)Nc1ccc2c(c1)OC[C@H](C)N(C)C[C@@H](C)[C@H](OC)CN(C)C2=O | -1
C[C@@H]1CN([C@H](C)CO)S(=O)(=O)c2ccc(-c3cccc(C(=O)N(C)C)c3)cc2O[C@@H]1CN(C)C(=O)Nc1ccccc1 | -31
COCC#Cc1ccc2c(c1)O[C@H](CN(C)C(=O)COC)[C@H](C)CN([C@H](C)CO)S2(=O)=O | 13
C[C@@H]1CN([C@H](C)CO)C(=O)c2cc(-c3cncnc3)cnc2O[C@H]1CN(C)Cc1ccc(Oc2ccccc2)cc1 | 38*
C[C@@H]1CN([C@H](C)CO)C(=O)c2cc(/C=C/c3ccccc3)cnc2O[C@H]1CN(C)S(=O)(=O)c1ccccc1F | 5
C[C@@H]1CN([C@@H](C)CO)C(=O)c2cc(C#Cc3cccnc3)cnc2O[C@H]1CN(C)S(C)(=O)=O | -7
COc1ccccc1S(=O)(=O)N(C)C[C@@H]1Oc2cc(/C=C/c3ccccc3)ccc2S(=O)(=O)N([C@@H](C)CO)C[C@H]1C | -2
C[C@H]1CN([C@@H](C)CO)S(=O)(=O)c2ccc(C#Cc3cccc(F)c3)cc2O[C@H]1CN(C)C(=O)CN1CCOCC1 | 1
C[C@H](CO)N1C[C@H](C)[C@@H](CN(C)C(=O)C2CCCCC2)Oc2ncc(-c3cccc(C#N)c3)cc2C1=O | 2
CO[C@@H]1CN(C)C(=O)c2cc(NC(=O)C3CCOCC3)ccc2OC[C@@H](C)N(C)C[C@H]1C | -1
C[C@H]1CN([C@@H](C)CO)S(=O)(=O)c2ccc(-c3ccccc3)cc2O[C@H]1CN(C)S(=O)(=O)c1ccccc1F | 0
COc1ccc(C#Cc2cnc3c(c2)C(=O)N([C@@H](C)CO)C[C@@H](C)[C@H](CN(C)CC2CCCC2)O3)cc1 | 7
CC(C)NC(=O)N(C)C[C@@H]1Oc2cc(C3=CCCCC3)ccc2S(=O)(=O)N([C@H](C)CO)C[C@H]1C | -4
CN[C@H]1C[C@H]2c3[nH]c4ccc(-c5ccc(OC)cc5)cc4c3CCN2C(=O)[C@H]1[C@H](C)O | 32*
COc1ccccc1-c1cnc2c(c1)C(=O)N([C@H](C)CO)C[C@H](C)[C@H](CN(C)C(=O)c1ccccc1)O2 | 3
O=C(Nc1ccc2c(c1)OCCO2)C1CCN(S(=O)(=O)c2ccccc2)CC1 | -177
C[C@H]1CN([C@@H](C)CO)C(=O)c2cc(-c3cccnc3)cnc2O[C@@H]1CN(C)Cc1ccc(Oc2ccccc2)cc1 | 6
CCCNC(=O)NC[C@@H]1[C@@H](c2ccc(C3=CCCC3)cc2)[C@@H](CO)N1C(=O)CC | -143
C[C@@H]1CN([C@H](C)CO)C(=O)c2cc(-c3cccc(C#N)c3)cnc2O[C@H]1CN(C)C(=O)C1CCCCC1 | 4
CCC(=O)N(C)C[C@H]1Oc2ncc(C#Cc3ccccc3OC)cc2C(=O)N([C@@H](C)CO)C[C@H]1C | -2
CN(C)CCNc1ncnc2c1sc1nc(-c3ccccc3)c3c(c12)CCCC3 | 35*
COCC#Cc1cnc2c(c1)C(=O)N([C@@H](C)CO)C[C@H](C)[C@H](CN(C)S(=O)(=O)c1cccc(OC)c1)O2 | 8
C[C@@H]1CN([C@@H](C)CO)C(=O)c2cc(-c3ccccc3F)cnc2O[C@@H]1CN(C)Cc1ccccc1F | 0
COCC#Cc1ccc2c(c1)O[C@@H](CN(C)C(=O)C1CCOCC1)[C@@H](C)CN([C@@H](C)CO)S2(=O)=O | 2
CCCN(C)C[C@H]1Oc2cc(-c3ccc(OC)cc3)ccc2S(=O)(=O)N([C@H](C)CO)C[C@H]1C | -77
SMILES | miR-122 inh
CCOC(=O)/C(=C\C=C1/Sc2ccccc2N1CC)C(C)=O | 52*
C/C=C/c1ccc2c(c1)O[C@H](CN(C)S(C)(=O)=O)[C@H](C)CN([C@H](C)CO)S2(=O)=O | -13
CCC(=O)N(C)C[C@@H]1Oc2ncc(C#Cc3ccc(OC)cc3)cc2C(=O)N([C@H](C)CO)C[C@@H]1C | -1
C[C@H](CO)N1C[C@H](C)[C@@H](CN(C)Cc2ccccn2)Oc2cc(-c3cccc(C#N)c3)ccc2S1(=O)=O | -39
C[C@H]1CN([C@@H](C)CO)C(=O)c2cccc(NC(=O)Nc3ccc4c(c3)OCO4)c2O[C@@H]1CN(C)CC1CCCCC1 | -97
C[C@@H]1CN([C@H](C)CO)C(=O)c2cccc(NC(=O)C3CC3)c2O[C@H]1CN(C)Cc1ccc(C(F)(F)F)cc1 | -106
CN1C(=O)c2cc(NC(=O)c3cccc(F)c3)ccc2OC[C@@H]2O[C@H](CC(=O)Nc3ccccc3)CC[C@H]21 | 55*
COc1cccc(-c2cnc3c(c2)C(=O)N([C@H](C)CO)C[C@@H](C)[C@@H](CN(C)CC2CCOCC2)O3)c1 | 10
CCCNC(=O)N(C)C[C@H]1Oc2ncc(C#C[C@H](C)O)cc2C(=O)N([C@H](C)CO)C[C@H]1C | 3
C[C@@H]1CN([C@@H](C)CO)C(=O)c2cc(/C=C/c3ccccc3)cnc2O[C@H]1CN(C)C(=O)C1CCOCC1 | -3
C[C@@H]1CN([C@@H](C)CO)S(=O)(=O)c2ccc(C#CC3CC3)cc2O[C@@H]1CN(C)C(=O)C1CC1 | 15
COc1ccc(-c2oc3ncn(CCN4CCOCC4)c(=N)c3c2-c2ccc(OC)cc2)cc1 | 42*
C[C@@H]1CN([C@@H](C)CO)S(=O)(=O)c2ccc(C#Cc3ccccc3F)cc2O[C@H]1CN(C)C(=O)Cc1ccccc1 | -2
COc1ccc(-c2ccc(C#N)c(OC(=O)c3c(Cl)cccc3Cl)n2)cc1 | 32*
O=C(Nc1ccc(S(=O)(=O)NCCc2ccccc2)cc1)c1ccco1 | -365
COC(=O)[C@@H]1Cc2c([nH]c3ccccc23)C(C)(C)N1C(=O)CCl | 32*
C/C=C/c1cnc2c(c1)C(=O)N([C@@H](C)CO)C[C@H](C)[C@@H](CN(C)CC1CCOCC1)O2 | -1
CCC(=O)Nc1cccc(C(=O)/C=C/c2ccccc2)c1 | 36*
CN1C(=O)c2cc(NC(=O)c3ccc(C(F)(F)F)cc3)ccc2OC[C@H]2O[C@H](CC(=O)NCc3ccc4c(c3)OCO4)CC[C@H]21 | 33*
C/C=C/c1cnc2c(c1)C(=O)N([C@H](C)CO)C[C@@H](C)[C@@H](CN(C)C(=O)Cc1cccnc1)O2 | -15
CCN(CC)c1ccc(NC(=O)c2ccccn2)cc1S(=O)(=O)Nc1ccccc1OC | -125
CO[C@@H]1CN(C)C(=O)c2cc(NC(C)=O)ccc2OC[C@H](C)N(C(=O)c2ccccc2)C[C@@H]1C | -1
C[C@H]1CN([C@@H](C)CO)C(=O)c2cc(C#Cc3ccccc3)cnc2O[C@@H]1CN(C)Cc1ccccn1 | 3
C[C@@H]1CN([C@H](C)CO)C(=O)c2cc(C#Cc3ccc(F)cc3)cnc2O[C@@H]1CN(C)Cc1ccccn1 | -2
C[C@H]1CN([C@@H](C)CO)C(=O)c2cc(C3=CCCC3)cnc2O[C@@H]1CN(C)C(=O)C1CCCCC1 | 3
SMILES | miR-122 inh
C[C@H](CO)N1C[C@H](C)[C@@H](CN(C)CC2CCOCC2)Oc2ncc(C#CCc3ccccc3)cc2C1=O | -6
CO[C@H]1CN(C)C(=O)c2cc(NS(=O)(=O)CC(F)(F)F)ccc2OC[C@@H](C)N(C)C[C@H]1C | 1
CC(C)CC#Cc1cnc2c(c1)C(=O)N([C@@H](C)CO)C[C@@H](C)[C@H](CN(C)C(=O)C1CCCCC1)O2 | 6
Cc1ccc(CN2CCSc3ccc(C(=O)NCc4ccco4)cc32)cc1 | -100
CCC(=O)N(C)C[C@H]1Oc2cc(C#Cc3ccccc3)ccc2S(=O)(=O)N([C@@H](C)CO)C[C@H]1C | 48*
CC(C)CC#Cc1cnc2c(c1)C(=O)N([C@H](C)CO)C[C@@H](C)[C@@H](CN(C)C(=O)Nc1cccc(F)c1)O2 | -10
Clc1ccc2c(N/N=C/c3ccccc3Br)ccnc2c1 | 59*
C[n+]1c2cc(N)ccc2cc2ccc(N)cc21 | 76*
COc1ccc(-c2cnc3c(c2)C(=O)N([C@H](C)CO)C[C@H](C)[C@@H](CN(C)C(=O)Cc2ccccc2)O3)cc1 | -9
